Among the data in PubChem BioAssay (EPA / NIEHS) are AC50 and outcome values, retold here.

In general, AC50 refers to the midpoint of the concentration-response curve, whichever way the signal moves.

The nature of experiment [1]: CCTE_Simmons_MITO_basal_resp_rate: CCTE's HepG2 Seahorse XF Respirometric Screening Assay at Basal Respiratory State, Simmons Lab (AID 2284001). The conditions noted are these: actives raise or lower the signal. The method, boiled down:
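Basal-phase OCR of HepG2 cells on a Seahorse XF96, analysed by bidirectional fit relative to DMSO vehicle; chemicals at 7 concentrations, 125 nM–100 uM final; three biological replicates; fenpyroximate and 2,4-dinitrophenol positive controls.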

Experiment [2] in a line: CCTE_Simmons_MITO_max_resp_rate: CCTE's HepG2 Seahorse XF Respirometric Screening Assay at Maximal Respiratory State [uncoupled], Simmons Lab (AID 2284002). The conditions noted are these: actives raise or lower the signal. The method, boiled down: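 HepG2 oxygen consumption measured on Seahorse XF after FCCP uncoupling, following test compound injection; 7 concentrations from 125 nM to 100 uM final. Readings every 6 min over 72 min, three biological replicates; bidirectional fit versus DMSO.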

The nature of experiment [3]: CCTE_Simmons_MITO_inhib_resp_rate: CCTE's HepG2 Seahorse XF Respirometric Screening Assay at Inhibited Respiratory State [full ETC block], Simmons Lab (AID 2284006). The following applies: actives raise or lower the signal. The method, boiled down:
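Test chemicals at seven final concentrations (125 nM–100 uM) in three biological replicates, with DMSO as vehicle. HepG2 oxygen consumption was then tracked on a Seahorse XF96 for 72 min through FCCP and rotenone/antimycin A phases, with the inhibited-phase rate as the endpoint.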

Experiment [4] in a line: CCTE_Simmons_MITO_viability: CellTiter-Glo Viability Assessment for CCTE's HepG2 Seahorse XF Respirometric Screening Assay [post-hoc], Simmons Lab (AID 2284007; active means hit-call score of the fitted dose curve at least 0.9, where 1 is the maximum;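 on AC50: cells exposed to chemical for 90 min before the ATP read; actives lower ATP signal relative to DMSO baseline meaning reduced viability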). In short, it runs like this: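 Post-hoc viability check on the HepG2 respirometry plates: luciferase-based ATP signal measured once, after 90 min compound exposure spanning 125 nM–100 uM final. Activity was referenced to DMSO as baseline.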

The nature of experiment [5]: CCTE_Shafer_MEA_acute_spike_number: CCTE's Neural Acute Assay for Total Number of Spikes, Shafer Lab (AID 2284008).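 On AC50: curve fitted for decrease in spike count so AC50 reflects inhibitors.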 The method, boiled down:
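Rat primary cortical neurons on 48-well MEA plates, DIV 13 or 15, at 37 C. 40 min baseline then 40 min with compound (0.03-40 uM); spikes detected at 8x rms noise, expressed as percent change from baseline.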

Experiment [6] in a line: CCTE_Shafer_MEA_acute_firing_rate_mean: CCTE's Neural Acute Assay for Mean Firing Rate, Shafer Lab (AID 2284009).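 Further: analyzed for loss of signal so actives lower firing rate relative to DMSO.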 In short, it runs like this:
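Rat cortical neuron cultures matured to DIV 13 or 15, equilibrated 20 min at 37 C, then recorded 40 min for baseline. Compound (0.03-40 uM) added and a further 40 min recorded; percent change in mean firing rate calculated per well.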

Experiment [7] is described as follows: CCTE_Harrill_HTTr_Viability_MCF7: CCTE's 6-hour Cell Viability Assessment for the High-Throughput Transcriptomics (HTTr) Platform, in MCF-7 cells cultured in DMEM + 10% fetal bovine serum, Harrill Lab (AID 2284010). In short, it runs like this: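 Eight-point concentration series, six-hour exposure. Propidium iodide exclusion imaged to assess membrane integrity as a cytotoxicity readout; bidirectional fitting was done with DMSO as negative control and activity baseline.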

A short description of experiment [8]: CCTE_Harrill_HTTr_Apoptosis_MCF7: CCTE's 6-hour Apoptosis Assessment for the High-Throughput Transcriptomics (HTTr) Platform, in MCF-7 cells cultured in DMEM + 10% fetal bovine serum, Harrill Lab (AID 2284011). In short, it runs like this: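 MCF-7 cells in DMEM + 10% FBS exposed 6 h to chemicals over an eight-point dilution series. Caspase-3/7 activation imaged by high-content CellEvent Green staining; fitted bidirectionally versus DMSO.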

Experiment [9] can be described thus: CCTE_Harrill_HTTr_CellCount_MCF7: CCTE's Cell Proliferation Assessment for the High-Throughput Transcriptomics (HTTr) Platform, Harrill Lab (AID 2284012; active means hit-call score of the fitted dose curve at least 0.9, where 1 is the maximum;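 further: count of Hoechst-stained nuclei per well by high-content imaging in MCF-7 cells; cells exposed to compound for six hours; intended direction is loss of nuclei count meaning fewer cells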). The method, boiled down:
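For this full-screen endpoint, MCF-7 cultures received eight compound dilutions for six hours. Well nuclei counts from Hoechst imaging were analyzed relative to DMSO.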

Experiment [10] in a line: CCTE_Shafer_MEA_acute_burst_number: CCTE's Neural Acute Assay for Single-Electrode Bursts, Shafer Lab (AID 2284013). The method, boiled down:
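Percent change in single-electrode burst number per well, from 40-min recordings taken before and after adding compound (0.03-40 uM) to primary rat cortical neurons on MEA plates at DIV 13 or 15, 37 C.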

Experiment [11] in a line: CCTE_Shafer_MEA_acute_per_burst_spike_number_mean: CCTE's Neural Acute Assay for Average Number of Spikes Per Burst, Shafer Lab (AID 2284015).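 Further: hits are decreases in mean spikes per burst versus baseline.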 In short, it runs like this:
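Percent change in mean spikes per single-electrode burst is compared between a 40 min baseline and a 40 min recording with compound (0.03-40 uM). Cultures were rat cortical neurons on MEA plates at DIV 13 or 15, recorded at 37 C, with DMSO as the negative control.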

A short description of experiment [12]: CCTE_Shafer_MEA_acute_interburst_interval_mean: CCTE's Neural Acute Assay for Mean Interburst Interval, Shafer Lab (AID 2284016).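 Further: percent change of mean interburst interval versus each well's own pre-dose baseline; curves fitted for decrease in interburst interval relative to DMSO.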 The method, boiled down: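 Percent change in mean single-electrode interburst interval was calculated per well from 40 min recordings before and after compound (0.03-40 uM). Recordings were made at 37 C on rat cortical cultures at DIV 13 or 15, with spikes detected at 8x rms threshold.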

Experiment [13] can be described thus: CCTE_Shafer_MEA_acute_burst_percentage_mean: CCTE's Neural Acute Assay for Percentage of Spikes in a Burst, Shafer Lab (AID 2284017).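 On AC50: curve fitted for loss of signal so potency reflects decreased burst percentage.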 The method, boiled down:
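Well-level mean burst percentage from a 40-min recording after compound (0.03-40 uM) expressed as percent change from a 40-min baseline at 37C. Cultures: primary rat cortical neurons on MEA, dosed on DIV 13 or 15; fitted downward relative to DMSO.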

The nature of experiment [14]: CCTE_Shafer_MEA_acute_burst_percentage_std: CCTE's Neural Acute Assay for Standard Deviation of Burst Percentage, Shafer Lab (AID 2284018).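 Further: fitted in the negative direction so actives lower burst percentage SD.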 In short, it runs like this: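 Rat primary cortical neurons on 48-well MEAs, DIV 13 or 15, 37 C. 40-min baseline then 40-min recording with compound (0.03-40 uM); well-level SD of per-electrode burst spike percentage, expressed as percent change from baseline.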

Experiment [15] in a line: CCTE_Shafer_MEA_acute_per_network_burst_spike_number_mean: CCTE's Neural Acute Assay for Average Number of Spikes in a Network Burst, Shafer Lab (AID 2284019).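 On AC50: curve fitted for loss of signal so actives reduce spikes per network burst.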 The method, boiled down:
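Rat cortical cultures, DIV 13/15; spike threshold 8x rms noise, 300-5000 Hz band-pass, 12.5 kHz sampling; wells need >/= 10 active electrodes. Compound 0.03-40 uM, 40 min, 37 C; % change vs own baseline, DMSO negative control.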

The nature of experiment [16]: CCTE_Shafer_MEA_acute_per_network_burst_spike_number_std: CCTE's Neural Acute Assay for Standard Deviation of Number of Spikes in a Network Burst, Shafer Lab (AID 2284020).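 Further: fitted for decrease in spike-number SD versus DMSO so actives lower it.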 In short, it runs like this: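 Rat cortical cultures, DIV 13/15, 37 C; 20-min stabilisation, 40-min baseline, compound 0.03-40 uM, 40-min re-record. Spikes detected at 8x rms noise (300-5000 Hz band-pass). Readout: % change from baseline in per-burst spike-number SD.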

Experiment [17] has as its target Nucleoli Translocation, AR (gene 367) (UniProt P10275). Kind of experiment: UPITT_HCI_U2OS_AR_TIF2_Nucleoli_Antagonist: University of Pittsburgh U2OS Androgen Receptor-Transcriptional Intermediary Factor 2 (AR-TIF2) Antagonism High Content Imaging Assay for Nucleoli Translocation (AID 2283997; active means hit-call score of the fitted dose curve at least 0.9, where 1 is the maximum). In short, it runs like this:
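Compounds are added at 20 uM final concentration in 0.2% DMSO to U2OS cells carrying AR-RFP and TIF2-GFP fusions. Nucleolar AR-RFP fluorescence is then quantified by automated imaging. Antagonism is fitted positively against DHT baseline.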

For experiment [18] the target is unchanged. Kind of experiment: UPITT_HCI_U2OS_AR_TIF2_Nucleoli_Agonist: University of Pittsburgh U2OS Androgen Receptor-Transcriptional Intermediary Factor 2 (AR-TIF2) Agonism High Content Imaging Assay for Nucleoli Translocation (AID 2283998; active means hit-call score of the fitted dose curve at least 0.9, where 1 is the maximum). The method, boiled down: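 U2OS cells expressing RFP-tagged human AR and GFP-tagged TIF2; red fluorescence in nucleoli quantified by high-content imaging. Primary screen at 20 uM final (0.2% DMSO); concentration-response 0.195–50 uM (0.5% DMSO), fitted upward versus DMSO.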

The target in experiment [19] is Ratio of Nucleoli Translocation and Cytoplasm, AR (gene 367) (UniProt P10275). Nature of the experiment: UPITT_HCI_U2OS_AR_TIF2_Nucleoli_Cytoplasm_Ratio_Antagonist: University of Pittsburgh U2OS Androgen Receptor-Transcriptional Intermediary Factor 2 (AR-TIF2) Antagonism High Content Imaging Assay for Ratio of Nucleoli Translocation and Cytoplasm (AID 2283999; active means hit-call score of the fitted dose curve at least 0.9, where 1 is the maximum;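 further: antagonists lower the DHT-driven ratio of nucleolar to cytoplasmic red signal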). The method, boiled down: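 This antagonist-mode endpoint tracks AR-RFP localisation, the nucleolus-to-cytoplasm intensity ratio, in TIF2-GFP-coexpressing U2OS cells. DMSO stays at or below 0.5%; testing spans 20 uM single-dose and 0.195–50 uM series, with DHT setting the activity baseline.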

Experiment [20] has the same target. Nature of the experiment: UPITT_HCI_U2OS_AR_TIF2_Nucleoli_Cytoplasm_Ratio_Agonist: University of Pittsburgh U2OS Androgen Receptor-Transcriptional Intermediary Factor 2 (AR-TIF2) Agonism High Content Imaging Assay for Ratio of Nucleoli Translocation and Cytoplasm (AID 2284000; active means hit-call score of the fitted dose curve at least 0.9, where 1 is the maximum;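 further: hits raise the red nucleolar to cytoplasm ratio above vehicle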). The method, boiled down: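 Human osteosarcoma U2OS line, AR-RFP plus TIF2-GFP; compounds 0.195–50 uM final, 0.5% DMSO. Readout: nucleolar/cytoplasmic RFP ratio by HCI, positive direction vs DMSO baseline.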

Where “and” joins values, the source holds several entries; their conditions need not be identical. Equal values may be shown once. Records with an inconclusive call do not appear. Where a structure was tested more than once in an assay, its records may differ in their call. Calls of active or inactive are those of the source. How the source made its calls, unless noted: active means hit-call score of the fitted dose curve at least 0.9, where 1 is the maximum; inactive means score below 0.9.

Nucleoli Translocation, AR (gene 367), sequence (P10275 whole entry, looked up, the tested form may be a part): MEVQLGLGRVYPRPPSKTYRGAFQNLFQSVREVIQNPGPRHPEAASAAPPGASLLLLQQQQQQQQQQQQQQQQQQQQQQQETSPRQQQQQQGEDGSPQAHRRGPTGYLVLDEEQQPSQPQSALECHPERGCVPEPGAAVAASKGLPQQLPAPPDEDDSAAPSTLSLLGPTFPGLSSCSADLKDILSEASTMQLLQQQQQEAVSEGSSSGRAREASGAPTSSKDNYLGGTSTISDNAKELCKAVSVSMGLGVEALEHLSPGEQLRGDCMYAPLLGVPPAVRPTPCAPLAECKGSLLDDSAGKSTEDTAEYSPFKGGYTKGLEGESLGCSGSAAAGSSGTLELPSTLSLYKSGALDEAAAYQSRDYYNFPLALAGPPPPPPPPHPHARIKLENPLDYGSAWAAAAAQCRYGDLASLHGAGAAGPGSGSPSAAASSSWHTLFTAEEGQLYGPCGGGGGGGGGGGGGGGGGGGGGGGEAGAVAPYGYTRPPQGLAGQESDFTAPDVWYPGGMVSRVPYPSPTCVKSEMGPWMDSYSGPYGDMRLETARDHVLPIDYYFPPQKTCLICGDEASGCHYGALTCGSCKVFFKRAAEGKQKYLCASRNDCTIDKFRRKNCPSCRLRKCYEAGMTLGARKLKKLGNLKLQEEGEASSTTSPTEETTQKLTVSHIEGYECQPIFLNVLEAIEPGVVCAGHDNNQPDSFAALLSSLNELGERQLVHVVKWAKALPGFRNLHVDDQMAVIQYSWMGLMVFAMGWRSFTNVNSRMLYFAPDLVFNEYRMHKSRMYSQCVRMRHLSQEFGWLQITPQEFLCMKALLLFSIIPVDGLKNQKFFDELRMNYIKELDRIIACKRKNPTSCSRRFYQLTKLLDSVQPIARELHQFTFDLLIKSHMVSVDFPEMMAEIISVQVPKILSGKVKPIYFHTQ
Ratio of Nucleoli Translocation and Cytoplasm, AR (gene 367), sequence (P10275 whole entry, looked up): as the sequence (P10275 whole entry, looked up, the tested form may be a part) above

`N#Cc1c(Cl)c(Cl)c(Cl)c(C#N)c1Cl`: the AC50 is 22.9 µM (active) in experiment [1], 20 µM (active) in experiment [4] and 6.9 µM (active) in experiment [13]. Also, the result in experiment [2], in [3], in [5], in experiment [6], in [7] and in experiment [8] was inactive. For the same compound, the result in experiment [9], in [10], in experiment [11], in experiment [12], in experiment [14] and in experiment [15] was inactive. Besides, the outcome in experiment [16] was inactive.
Regarding `O=C(O)COc1ccc(Cl)cc1Cl`, the compound was called inactive in experiment [1], in experiment [2], in [3], in experiment [7], in [8] and in experiment [9].
For `CCC(C)(C)C(=O)OC1=C(c2ccc(Cl)cc2Cl)C(=O)OC12CCCCC2`, the AC50 in experiment [17] is 50 µM (active); in [11] it was 20 µM (active); in [13], 3.59 µM (active); in [15] it was 20 µM (active). In addition, the compound was called inactive in [18], in [19], in experiment [20], in experiment [5], in experiment [6] and in experiment [7]. The outcome in [8], in experiment [9], in [10], in experiment [11], in experiment [12] and in experiment [13] was inactive. The compound was classed as inactive in experiment [14], in experiment [15] and in experiment [16].
As to `COP(=S)(OC)Oc1ccc([N+](=O)[O-])cc1`, the result in experiment [1], in [2], in [3], in experiment [4], in [7] and in experiment [8] was inactive. Further, the compound was called inactive in experiment [9].
Consider `O=C(O)CCCOc1ccc(Cl)cc1Cl`, for which the compound was called inactive in experiment [17], in [18], in experiment [20], in experiment [2], in experiment [3] and in experiment [5]. Also, the result in [6], in [7], in experiment [8], in [10], in [11] and in experiment [12] was inactive. The call in [13], in experiment [14], in [15] and in experiment [16] was inactive. The AC50 in experiment [1] was 32.5 µM (active).
With `Cc1[nH]c(=O)n(C(C)(C)C)c(=O)c1Cl`, the compound was classed as inactive in experiment [17], in experiment [18], in experiment [20], in [7], in [8] and in experiment [9].
`CC1(c2ccc(Oc3ccccc3)cc2)OC(=O)N(Nc2ccccc2)C1=O` (stereo not given): the AC50 is 4.7 µM (active) in experiment [1] and 3.04 µM (active) in experiment [2]. The compound was called inactive in [3], in experiment [4], in [7] and in experiment [8].
As to `O=[N+]([O-])c1c(Cl)c(Cl)c(Cl)c(Cl)c1Cl`, in experiment [17], the AC50 is 20.6 µM (active). Also, the call in experiment [18], in experiment [19], in experiment [20], in experiment [7], in experiment [8] and in [9] was inactive.
As to `CCOCN(C(=O)CCl)c1c(C)cccc1CC`, the compound was classed as inactive in experiment [1], in [2], in experiment [3], in experiment [4], in experiment [7] and in experiment [8]. For the same compound, in experiment [9], the call was inactive.
For `Oc1ccc(Cl)cc1Cc1ccccc1`, the AC50 in [17] was 19.1 µM (active); in [18], 13 µM (active); in experiment [19], 7.42 µM (active); in experiment [1] it was 18.3 µM (active) and 24 µM (active); in [2] it was 32.8 µM (active) and 41.5 µM (active); in [5], 1.07 µM (active). Further, the AC50 in experiment [6] was 1.08 µM (active); in experiment [10], 0.814 µM (active); in [13] it was 2.55 µM (active); in [14], 8.33 µM (active); in [15], 1.57 µM (active). In addition, the call in experiment [3], in experiment [4], in [7], in experiment [8], in [9] and in experiment [11] was inactive. For the same compound, the compound was called inactive in experiment [12] and in [16].
